# Measured values as given in PubChem BioAssay (EPA / NIEHS).
# Results filed as inconclusive are left out. The source made the active and inactive calls. Rule for the calls: active = hit-call score of the fitted dose curve at least 0.9, where 1 is the maximum; inactive = score below 0.9.
# Read-out: ABC Transporter (ABCB11), ABCB11 (gene 8647)
# Assay: CLD_ABCB11_24hr: CellzDirect (CLD) Gene Expression Assay for ABC Transporter (ABCB11) at 48 hours (AID 2283674)
# Procedure: CLD_24hr is a cell-based, multiplexed-readout assay that uses hepatocyte, a human liver primary cell, with measurements taken at 24 hours after chemical dosing in a 96-well plate.CLD_ABCB11_24hr is one of 16 assay component(s) measured or calculated from the CLD_24hr assay. It is designed to make measurements of mRNA induction, a form of inducible reporter, as detected with chemiluminescence signals by Quantitative Nuclease Protection Assay (qNPA) technology.Data from the assay component CLD_ABCB11_24hr was analyzed at the endpoint, CLD_ABCB11_24hr, in the positive analysis fitting direction relative to DMSO as the negative control and baseline of activity. Using a type of inducible reporter, gain-of-signal activity can be used to understand changes in the reporter gene as they relate to the gene ABCB11. Furthermore, this assay endpoint can be referred to as a primary readout. To generalize the intended target to other relatable targets, this assay endpoint is annotated to the transporter intended target family, where subfamily is ABC transporter.
# Human hepatocyte cultures were treated daily for two consecutive days with fresh dosing solutions containing appropriate concentrations of the 320 ToxCast chemicals (chemical identities were blinded to CellzDirect and other ToxCast collaborators), vehicle control (0.2% DMSO), and positive control inducers as summarized in Table 1. Due to the large number of treatment groups and chemicals examined, the ToxCast chemicals were divided into two groups (spanning two independent cultures of hepatocytes from separate donor preparations (Hu778: ToxCast plates 1 and 2; Hu776: ToxCast plates 3 and 4). Each preparation of human hepatocyte cultures was treated with respective vehicle control, medium only control, set of six positive controls/reference chemicals for the five hepatic receptor pathways, and a subset of eight of the ToxCast chemicals (indoxacarb, pyrithiobac-sodium, norflurazon, cyhalofop-butyl, methomyl, thiram, acetochlor, and propiconazole). These replicate data, coupled with internal replicates designed within the blinded ToxCast chemical library, provided additional data to evaluate interindividual differences between hepatocyte preparations and their potential impact on chemical profiles.Cell morphology and integrity were evaluated using phase-contrast microscopy as an indicator of hepatocyte cell health (Tyson & Green, 1987). Cultures for each treatment group (i.e., media, vehicle [0.2% DMSO], positive control inducers [multiple concentrations], and the ToxCast chemicals [multiple concentrations]) were observed and cell morphology was assessed relative to vehicle control cultures at each harvest time point (0, 6, 24, or 48 h). […] Images were evaluated at the conclusion of the study to assess changes in cell integrity and account for the effects of chemical exposure on uncharacteristic changes in concentration-dependent gene expression profiles. The results from these determinations of apparent cytotoxicity were annotated (yes/no) alongside the corresponding qNPA data for reference.At the conclusion of each treatment period, hepatocyte cultures (96-well) were washed with 1 volume of HBSS, lysed by addition of 25 ul ArrayPlate lysis buffer (HTG, Tucson, AZ), and 70 ul/well of Denaturation Oil, denatured by incubation at 95C for 10 min, and frozen at approximately -70C until analysis by nuclease protection assay (qNPA) (Roberts et al., 2007). For qNPA analysis, cell lysates were thawed at 50C for approximately 30 min, qNPA probes were added, and samples were incubated at 95C for 10 min to begin the detection process by denaturing the target RNA, dissociating the duplexes and secondary structure hybridization. At the conclusion of the hybridization period, S1 nuclease reagent was added to each sample to digest all nonprotected nucleotides at 50C for 60-90 min. […]
Structure (SMILES),AC50,outcome
CC[C@H](C)[C@H]1O[C@]2(C=C[C@@H]1C)C[C@@H]1C[C@@H](C/C=C(\C)[C@@H](O[C@H]3C[C@H](OC)[C@@H](O[C@H]4C[C@H](OC)[C@@H](O)[C@H](C)O4)[C@H](C)O3)[C@@H](C)/C=C/C=C3\CO[C@@H]4[C@H](O)C(C)=C[C@@H](C(=O)O1)[C@]34O)O2 (tested in a mixture with another compound),467 nM (active),
C#CCN1C(=O)COc2cc(F)c(N3C(=O)C4=C(CCCC4)C3=O)cc21,,inactive
O=S1OCC2C(CO1)C1(Cl)C(Cl)=C(Cl)C2(Cl)C1(Cl)Cl (stereo unspecified),,inactive
COP(=S)(OC)Oc1ccc([N+](=O)[O-])cc1,,inactive
COC(=O)c1ccccc1S(=O)(=O)NC(=O)N(C)c1nc(C)nc(OC)n1,,inactive
CCOc1nc(NC)nc(NC(=O)NS(=O)(=O)c2ccccc2C(=O)OC)n1,,inactive
N#Cc1c(Cl)c(Cl)c(Cl)c(C#N)c1Cl,,inactive
Cc1cc(C)nc(NC(=O)NS(=O)(=O)c2ccccc2C(=O)OC2COC2)n1,,inactive
OCCOc1ccccc1,,inactive
[2H]C1([2H])[n+]2ccccc2-c2cccc[n+]2C1([2H])[2H],,inactive
CCOCN(C(=O)CCl)c1c(C)cccc1CC,,inactive
N#CN,,inactive
O=[N+]([O-])/N=C1\NCCN1Cc1ccc(Cl)nc1,,inactive
COC(=O)c1ccccc1S(=O)(=O)NC(=O)Nc1nc(C)nc(OC)n1,,inactive
COc1nn(CSP(=S)(OC)OC)c(=O)s1,,inactive
O=C(NC(=O)c1c(F)cccc1F)Nc1ccc(OC(F)(F)C(F)OC(F)(F)F)c(Cl)c1 (stereo unspecified),,inactive
O=C1c2ccccc2C(=O)N1SC(Cl)(Cl)Cl,,inactive
CCc1ccc(C(=O)NN(C(=O)c2cc(C)cc(C)c2)C(C)(C)C)cc1,,inactive
CCS(=O)(=O)c1cccnc1S(=O)(=O)NC(=O)Nc1nc(OC)cc(OC)n1,,inactive
CNC(=O)/C=C(\C)OP(=O)(OC)OC,,inactive
Clc1ccccc1-c1nnc(-c2ccccc2Cl)nn1,,inactive
